Structures are written as SMILES. A number with no mark means an inactive call. Active and inactive are the calls of the source. The rule behind the calls is not given here.

The first assay relates to Botulinum neurotoxin type F light chain protease (Clostridium botulinum). Nature of the assay: Clostridium botulinum type F light chain protease inhibitors, microsphere substrate cleavage, validation (AID 588459). Particulars: multiplex microsphere protease substrate cleavage assay, flow cytometry; at 10 µM; hits give high values.
As to `CC/C(=C(\c1ccc(O)cc1)c1ccc(OCCN(C)C)cc1)c1ccccc1`, the inhibition was 2.7%.

Take `O=C(O)Cc1ccc(-c2ccccc2)cc1`: the inhibition was 0.5%.

Regarding `C=CCc1cccc2cc(C(=O)Nc3ccc(CC(=O)O)cc3)c(=O)oc12`, the inhibition was 1.3%.

In the case of `C[C@]12CC[C@@H]3c4ccc(OS(=O)(=O)O)cc4CC[C@H]3[C@@H]1CCC2=O`, the inhibition is -0.1%.

Turning to `CC1(C)CC(=O)C2=C(C1)c1c(ccc3ccccc13)NC2c1ccco1` (stereo not given), the inhibition was 1.8%.

Turning to `Nc1ccc(S(=O)(=O)NC(=O)c2ccccc2)cc1`, the inhibition was 1.2%.

Turning to `COC1CCN(C(=O)c2ccc(OC3CCN(Cc4ccccn4)CC3)cc2)CC1`, the inhibition is 2.5%.

As for `CCCCN(CCCC)CCCOC(=O)c1ccc(N)cc1`, the inhibition is -1.6%.

As for `N#CCC(N)=C(C#N)C#N`, the inhibition was -6%.

For `Cc1c(OC(=O)CNC(=O)OC(C)(C)C)ccc2c3c(c(=O)oc12)CCC3`, the inhibition was -2.7%.

In the case of `CCS(=O)(=O)Nc1cc(OC)c(OC)cc1Cc1nccc2cc(OC)c(OC)cc12`, the inhibition is 0.2%.

In the case of `N=C(N)c1ccc(OCCCCCOc2ccc(C(=N)N)cc2)cc1`, the inhibition was 0.7%.

`COC(=O)[C@@H](N)CS`: the inhibition was 2.1%.

As to `CCC(=O)Oc1ccc(/C(CC)=C(\CC)c2ccc(OC(=O)CC)cc2)cc1`, the inhibition was -2%.

`OCC1CCN(Cc2cn(Cc3ccccc3)nc2-c2cc3ccccc3o2)CC1`: the inhibition was -0.4%.

Regarding `O=C(CCN1CCC(c2ccccc2)C1)c1ccc2c(c1)OCCO2` (stereo not given), the inhibition is 4.6%.

Consider `O=C(OCCN1CCOCC1)c1cccs1`, for which the inhibition was -2.8%.

For the molecule `O=C(c1cc2cc(Br)ccc2o1)N1CCCCC1`, the inhibition was 5.3%.

Regarding `CCOC(=O)Cc1c(C)nc(N)[nH]c1=O`, the inhibition is 2.8%.

As to `COc1ccc(C2CC(c3c(O)cc(C)oc3=O)=NCCS2)c(OC)c1` (stereo not given), the inhibition was 4.5%.

`C#C[C@]1(O)CC[C@H]2[C@@H]3CCC4=C(CCC(=O)C4)[C@H]3CC[C@@]21C`: the inhibition is 0.3%.

Consider `CC(=O)OCC(=O)C1=CCC2C3CCC4=CC(=O)C=CC4(C)C3(F)C(OC(C)=O)CC12C` (stereo not given), for which the inhibition is 0.8%.

On to `CC1CCN(C(=O)Oc2ccccc2)CC1`, for which the inhibition was -2.4%.

Consider `O=C(CCSc1ccccc1)N1CCCC1`, for which the inhibition is 1.2%.

For `CCN1CCN(C(=O)N[C@@H](C(=O)N[C@@H]2C(=O)N3[C@@H]2SC(C)(C)[C@@H]3C(=O)O)c2ccccc2)C(=O)C1=O`, the inhibition was -1.5%.

With `COc1ccc(OC)c(NC2=C(Cl)C(=O)N(Cc3ccccc3)C2=O)c1`, the inhibition was 0%.

With `c1ccc(CNc2ncnc3nc[nH]c23)cc1`, the inhibition was -7.5%.

On to `O=C1c2ccccc2N2C(=O)c3ccccc3C2N1Cc1ccco1` (stereo not given), for which the inhibition was 3.3%.

Take `COc1cccc2cc(-c3ccccc3)c(=O)oc12`: the inhibition was -1.9%.

Consider `O=C(CS(=O)(=O)c1ccccc1)c1ccc2c(c1)OCCO2`, for which the inhibition was 3.2%.

Turning to `CCOC(=O)c1cccc(C(=O)OCC)n1`, the inhibition is 3.1%.

For `CCc1nc2ccccc2n1Cc1ccc(OC)c(OC)c1`, the inhibition is -1.2%.

For the molecule `CC(C)=CCC/C(C)=C/CC/C(C)=C/CC/C(C)=C/CC1=C(C)C(=O)c2ccccc2C1=O`, the inhibition was -4.8%.

Turning to `COC(=O)c1cc(OC)c(OC)cc1NC(=O)CN1C(=O)c2ccccc2C1=O`, the inhibition is -3.5%.

On to `Cc1ccc2c(c1)C(O)(CC(=O)/C=C/C=C/c1ccccc1)C(=O)N2` (stereo not given), for which the inhibition is -1.2%.

Turning to `CCOC(=O)C1(Cc2cccc(Cl)c2)CCCN(C2CCN(C(C)=O)CC2)C1` (stereo not given), the inhibition is 9.1%.

Take `CCOc1ccc(NC(=O)N[C@@H](CCSC)C(=O)OC)cc1`: the inhibition is -0.6%.

As to `CC(C)(C)OC(=O)N1CC(O)CC1C(=O)OCC(=O)c1ccc(Cl)cc1` (stereo not given), the inhibition is -2.2%.

On to `Cc1ccc2[nH]c3c(c2c1)CN(C(=O)CN1CCSCC1)CC3`, for which the inhibition was 61.5% (active).

On to `Cc1cccc(CN2CCN(C(c3ccccc3)c3ccc(Cl)cc3)CC2)c1` (stereo not given), for which the inhibition is -0.2%.

The next assay deals with Botulinum neurotoxin type A (Clostridium botulinum) (UniProt P0DPI0). Nature of the assay: BoNT/A light chain protease inhibitors, biochemical, multiplex microsphere flow cytometry, validation set (AID 588460). Particulars: at 10 µM, hits give high values.
Chain of Botulinum neurotoxin type A (Clostridium botulinum) (P0DPI0 whole entry, looked up): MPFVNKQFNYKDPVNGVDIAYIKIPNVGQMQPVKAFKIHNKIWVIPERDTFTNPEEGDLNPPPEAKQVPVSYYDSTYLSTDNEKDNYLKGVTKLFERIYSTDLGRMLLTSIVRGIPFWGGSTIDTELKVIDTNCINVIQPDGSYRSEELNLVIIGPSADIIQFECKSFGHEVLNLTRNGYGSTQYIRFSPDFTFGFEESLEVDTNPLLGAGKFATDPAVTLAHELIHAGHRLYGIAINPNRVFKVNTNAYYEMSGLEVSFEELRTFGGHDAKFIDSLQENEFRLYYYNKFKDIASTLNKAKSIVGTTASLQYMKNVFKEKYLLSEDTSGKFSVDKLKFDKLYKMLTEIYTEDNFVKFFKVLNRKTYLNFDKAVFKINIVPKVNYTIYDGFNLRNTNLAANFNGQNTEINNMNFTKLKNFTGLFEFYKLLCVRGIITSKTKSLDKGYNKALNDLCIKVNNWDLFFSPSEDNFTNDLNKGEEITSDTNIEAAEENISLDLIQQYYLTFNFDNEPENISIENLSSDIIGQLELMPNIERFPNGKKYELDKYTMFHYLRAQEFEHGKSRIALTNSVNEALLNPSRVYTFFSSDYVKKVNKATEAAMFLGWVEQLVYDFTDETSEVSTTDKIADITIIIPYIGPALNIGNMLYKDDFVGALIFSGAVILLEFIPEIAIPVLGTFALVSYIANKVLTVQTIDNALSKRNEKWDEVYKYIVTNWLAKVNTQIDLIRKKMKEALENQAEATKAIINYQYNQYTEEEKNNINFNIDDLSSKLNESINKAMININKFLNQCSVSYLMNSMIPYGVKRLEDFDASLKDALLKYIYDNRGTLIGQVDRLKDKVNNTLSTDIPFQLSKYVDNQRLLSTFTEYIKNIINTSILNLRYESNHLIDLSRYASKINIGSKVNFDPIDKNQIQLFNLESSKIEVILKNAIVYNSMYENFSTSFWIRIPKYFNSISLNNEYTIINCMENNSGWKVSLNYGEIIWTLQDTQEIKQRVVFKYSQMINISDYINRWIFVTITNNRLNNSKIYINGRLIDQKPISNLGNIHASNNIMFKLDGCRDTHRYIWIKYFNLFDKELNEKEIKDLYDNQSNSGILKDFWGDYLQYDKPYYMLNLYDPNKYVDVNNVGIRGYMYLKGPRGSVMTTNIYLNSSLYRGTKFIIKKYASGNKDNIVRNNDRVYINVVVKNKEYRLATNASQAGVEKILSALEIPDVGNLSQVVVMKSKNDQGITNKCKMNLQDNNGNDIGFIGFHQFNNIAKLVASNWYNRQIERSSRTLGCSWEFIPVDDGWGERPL
With `CC/C(=C(\c1ccc(O)cc1)c1ccc(OCCN(C)C)cc1)c1ccccc1`, the inhibition was -0.2%.

`O=C(O)Cc1ccc(-c2ccccc2)cc1`: the inhibition is -1.2%.

On to `C=CCc1cccc2cc(C(=O)Nc3ccc(CC(=O)O)cc3)c(=O)oc12`, for which the inhibition is -0.1%.

Take `C[C@]12CC[C@@H]3c4ccc(OS(=O)(=O)O)cc4CC[C@H]3[C@@H]1CCC2=O`: the inhibition is -0.2%.

For the molecule `CC1(C)CC(=O)C2=C(C1)c1c(ccc3ccccc13)NC2c1ccco1` (stereo not given), the inhibition was 1.1%.

Consider `Nc1ccc(S(=O)(=O)NC(=O)c2ccccc2)cc1`, for which the inhibition is 1.3%.

For the molecule `COC1CCN(C(=O)c2ccc(OC3CCN(Cc4ccccn4)CC3)cc2)CC1`, the inhibition is 2.3%.

For `CCCCN(CCCC)CCCOC(=O)c1ccc(N)cc1`, the inhibition is 0.8%.

As to `N#CCC(N)=C(C#N)C#N`, the inhibition was -2%.

Take `Cc1c(OC(=O)CNC(=O)OC(C)(C)C)ccc2c3c(c(=O)oc12)CCC3`: the inhibition is -0.5%.

As to `CCS(=O)(=O)Nc1cc(OC)c(OC)cc1Cc1nccc2cc(OC)c(OC)cc12`, the inhibition was 0.4%.

As for `N=C(N)c1ccc(OCCCCCOc2ccc(C(=N)N)cc2)cc1`, the inhibition was -1.6%.

On to `COC(=O)[C@@H](N)CS`, for which the inhibition was -1.9%.

Take `CCC(=O)Oc1ccc(/C(CC)=C(\CC)c2ccc(OC(=O)CC)cc2)cc1`: the inhibition is 0.1%.

On to `OCC1CCN(Cc2cn(Cc3ccccc3)nc2-c2cc3ccccc3o2)CC1`, for which the inhibition was -0.7%.

`O=C(CCN1CCC(c2ccccc2)C1)c1ccc2c(c1)OCCO2` (stereo not given): the inhibition was -0.2%.

Turning to `O=C(OCCN1CCOCC1)c1cccs1`, the inhibition was -0.9%.

Take `O=C(c1cc2cc(Br)ccc2o1)N1CCCCC1`: the inhibition was -0.6%.

For the molecule `CCOC(=O)Cc1c(C)nc(N)[nH]c1=O`, the inhibition was 0.8%.

Turning to `COc1ccc(C2CC(c3c(O)cc(C)oc3=O)=NCCS2)c(OC)c1` (stereo not given), the inhibition is 2%.

Take `C#C[C@]1(O)CC[C@H]2[C@@H]3CCC4=C(CCC(=O)C4)[C@H]3CC[C@@]21C`: the inhibition is 0.1%.

`CC(=O)OCC(=O)C1=CCC2C3CCC4=CC(=O)C=CC4(C)C3(F)C(OC(C)=O)CC12C` (stereo not given): the inhibition is -0.6%.

As to `CC1CCN(C(=O)Oc2ccccc2)CC1`, the inhibition is -1.5%.

For the molecule `O=C(CCSc1ccccc1)N1CCCC1`, the inhibition was -0.9%.

Consider `CCN1CCN(C(=O)N[C@@H](C(=O)N[C@@H]2C(=O)N3[C@@H]2SC(C)(C)[C@@H]3C(=O)O)c2ccccc2)C(=O)C1=O`, for which the inhibition is 0.3%.

In the case of `COc1ccc(OC)c(NC2=C(Cl)C(=O)N(Cc3ccccc3)C2=O)c1`, the inhibition is -2.2%.

With `c1ccc(CNc2ncnc3nc[nH]c23)cc1`, the inhibition was -1.3%.

`O=C1c2ccccc2N2C(=O)c3ccccc3C2N1Cc1ccco1` (stereo not given): the inhibition is 0.7%.

For the molecule `COc1cccc2cc(-c3ccccc3)c(=O)oc12`, the inhibition is -1.7%.

Regarding `O=C(CS(=O)(=O)c1ccccc1)c1ccc2c(c1)OCCO2`, the inhibition is 0.7%.

Consider `CCOC(=O)c1cccc(C(=O)OCC)n1`, for which the inhibition was -0.6%.

As for `CCc1nc2ccccc2n1Cc1ccc(OC)c(OC)c1`, the inhibition is 0.6%.

For the molecule `CC(C)=CCC/C(C)=C/CC/C(C)=C/CC/C(C)=C/CC1=C(C)C(=O)c2ccccc2C1=O`, the inhibition was -0.7%.

Regarding `COC(=O)c1cc(OC)c(OC)cc1NC(=O)CN1C(=O)c2ccccc2C1=O`, the inhibition is -1%.

In the case of `Cc1ccc2c(c1)C(O)(CC(=O)/C=C/C=C/c1ccccc1)C(=O)N2` (stereo not given), the inhibition was -0.9%.

In the case of `CCOC(=O)C1(Cc2cccc(Cl)c2)CCCN(C2CCN(C(C)=O)CC2)C1` (stereo not given), the inhibition was 0.7%.

For `CCOc1ccc(NC(=O)N[C@@H](CCSC)C(=O)OC)cc1`, the inhibition was -1.8%.

In the case of `CC(C)(C)OC(=O)N1CC(O)CC1C(=O)OCC(=O)c1ccc(Cl)cc1` (stereo not given), the inhibition is -2.3%.

On to `Cc1ccc2[nH]c3c(c2c1)CN(C(=O)CN1CCSCC1)CC3`, for which the inhibition was 3.7%.

With `Cc1cccc(CN2CCN(C(c3ccccc3)c3ccc(Cl)cc3)CC2)c1` (stereo not given), the inhibition is -2%.

The record behind these values is PubChem BioAssay.
